Avidin fluor – compound fluoresces at 488/530 nm on avidin beads; compound fluorescence 488/530 nm, flow cytometry; active compounds read high; 220,000 tested, 0.38% active; AID 1775; fluorescence (KMESF) at 10 µM; in the data active means fluorescence above about 47
RGS16-Gao HTS – regulators of human RGS16-Galphao interaction | 220,000 tested, 0.38% active | bead-based flow cytometry RGS16-Galphao binding, fluorescence; actives lie on both sides | binding response (% of control), % at 10 µM;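 further: Galphao activated by GDP with aluminum fluoride before binding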
Target sequence (O15492 whole entry, looked up): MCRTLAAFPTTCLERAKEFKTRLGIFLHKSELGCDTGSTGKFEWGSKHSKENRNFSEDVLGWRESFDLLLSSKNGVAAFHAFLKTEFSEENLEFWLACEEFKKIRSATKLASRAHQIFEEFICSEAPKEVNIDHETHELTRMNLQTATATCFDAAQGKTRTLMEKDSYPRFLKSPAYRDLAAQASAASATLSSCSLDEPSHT
Target sequence (P09471 whole entry, looked up): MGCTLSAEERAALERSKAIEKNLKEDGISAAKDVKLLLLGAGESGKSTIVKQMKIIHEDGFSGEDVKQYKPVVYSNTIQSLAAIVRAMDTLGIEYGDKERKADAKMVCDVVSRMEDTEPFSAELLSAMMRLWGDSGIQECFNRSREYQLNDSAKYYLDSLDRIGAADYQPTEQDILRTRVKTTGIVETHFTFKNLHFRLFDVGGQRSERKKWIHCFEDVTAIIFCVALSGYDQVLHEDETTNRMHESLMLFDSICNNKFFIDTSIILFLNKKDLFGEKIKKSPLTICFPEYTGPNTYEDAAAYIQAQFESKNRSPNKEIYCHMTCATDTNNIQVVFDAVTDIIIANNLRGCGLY
RGS8-Gao reg – modulates binding of RGS8 to human Galphao; P09471; multiplexed bead flow cytometry; actives lie on both sides; response (percent of control binding), % at 10 µM; 220,000 tested, 0.34% active; AID 1423; in the data active means response below about 60% or above about 140%; inactive means in between;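 further: Galphao activated as the GDP aluminium fluoride complex binding bead-coupled RGS8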
Target sequence (P09471 whole entry, looked up): as above
RGS7-Gao – human RGS7-Galphao interaction regulation. P09471. 220,000 tested, 0.35% active. AID 1439. binding response (% of control), % at 10 µM. Multiplexed bead flow cytometry, RGS7-Galphao binding; actives lie on both sides; in the data active means binding response below about 49% or above about 150%; inconclusive means no clear call, values can overlap the other calls; inactive means in between;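 further: fluorescent Galphao held in activated GDP-AlF4 state binding bead-coupled RGS7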
RGS4-Gao reg – modulates binding of RGS4 to human Galphao; binding response (% of control), % at 10 µM; Multiplexed bead flow cytometry; actives lie on both sides; P09471; AID 1415; 220,000 tested, 0.33% active; in the data active means binding response below about 49% or above about 150%; inactive means in between;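 further: fluorescent Galphao activated with aluminum fluoride binding bead-coupled RGS4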
GSH fluor – compound fluoresces at 488/530 nm on GSH beads | GSH beads flow cytometry, compound fluorescence 488/530 nm; active compounds read high | 190,000 tested, 0.25% active | AID 1776 | fluorescence (KMESF) at 10 µM; in the data active means fluorescence above about 89;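 further: glutathione beads carrying GST-tagged Bcl family fusion proteins plus one bare bead set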
RGS-Gao – regulators of human RGS4-Galphao interaction. shares compounds with RGS16-Gao HTS. multiplexed bead flow cytometry, RGS–Galpha-o binding. RGS4–Galpha-o binding response, % at 10 µM. 1,600 tested, 99% active. AID 1504;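 further: fluorescently labeled Galpha-o bound to GDP with aluminium fluoride binding biotinylated RGS beads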
Avidin counter – counter-screen: compounds disrupting biotin binding to avidin beads | shares compounds with RGS16-Gao HTS | inhibition, % at 10 µM | streptavidin beads, fluorescein-biotin binding, flow cytometry | 1,700 tested, under 10 active | AID 1783;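 active means inhibition above 50%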;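 further: median green fluorescence of gated singlet beads compared with DMSO control wells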
RGS8-Gao confirm – RGS8-Galphao interaction regulation, single point confirmation. shares compounds with RGS16-Gao HTS. bead-based flow cytometry RGS8-Galphao binding, fluorescence; actives lie on both sides. binding response (% of control), % at 10 µM. 1,700 tested, 3% active. AID 1836; in the data active means binding response below about 72% or above about 130%; inactive means in between;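 further: Galphao activated as GDP AlF4 complex before binding bead RGS8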
RGS7-Gao single – confirmation of regulators of human RGS7-Galphao interaction; response (percent of control binding), % at 10 µM; 1,700 tested, 7.8% active; shares compounds with RGS16-Gao HTS; AID 1837; bead-based flow cytometry RGS7-Galphao binding; actives lie on both sides; in the data active means response below about 75% or above about 130%; inactive means in between;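 further: fluorescent Galphao activated with GDP and aluminum fluoride binding bead-coupled RGS7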
RGS16-Gao single – RGS16-Galphao interaction regulation, single point confirmation; bead-based flow cytometry, RGS16-Galphao binding; actives lie on both sides; shares compounds with RGS16-Gao HTS; 1,700 tested, 4% active; response (% of control binding), % at 10 µM; in the data active means response below about 74% or above about 130%; inactive means in between;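 further: Galphao activated as the GDP aluminium fluoride complex binding bead-coupled RGS16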
RGS4-Gao confirm – RGS4-Galphao interaction regulation, single point confirmation | 1,700 tested, 4% active | shares compounds with RGS16-Gao HTS | RGS4-Galphao binding, multiplexed bead flow cytometry; actives lie on both sides | binding response (% of control), % at 10 µM; in the data active means binding response below about 74% or above about 130%; inactive means in between
RGS19-Gao single – RGS19-Galphao interaction regulation, single point confirmation; shares compounds with RGS16-Gao HTS; bead-based flow cytometry RGS19-Galphao binding; actives lie on both sides; response (percent of control binding), % at 10 µM; 1,700 tested, 5% active; in the data active means response below about 50% or above about 160%; inactive means in between
Hits are given with their value; n = inactive; u = inconclusive; x = not tested or not shown; [ ] = another dose, or the depositor's remark. The list is not random: actives were taken first. Their share in the collection is about 1.2%. Unless noted, how the calls were made is not given here.

SMILES	Avidin fluor	RGS16-Gao HTS	RGS8-Gao reg	RGS7-Gao	RGS4-Gao reg	GSH fluor	RGS-Gao	Avidin counter	RGS8-Gao confirm	RGS7-Gao single	RGS16-Gao single	RGS4-Gao confirm	RGS19-Gao single
O=C(CCSCc1cccc(Cl)c1)NC1CCCC1	n	n	n	n	n	n	x	x	x	x	x	x	x
COc1ccc(-c2ocnc2C(=O)Nc2ccccc2N2CCCCC2)cc1	221	n	n	230[activator]	n	n	128	x	x	x	x	x	x
CCOC(=O)c1c(NC(=O)C(C)N2CCN(S(=O)(=O)c3cccs3)CC2)sc2c1CCC(C)C2 (stereo not drawn)	n	n	n	n	n	n	x	x	x	x	x	x	x
CCn1c(SCC(=O)N2CCCC(C)C2)nnc1-c1ccc(S(=O)(=O)N2CCN(C)CC2)cc1 (stereo not drawn)	x	x	x	x	x	n	x	n	n	n	n	n	n
O=C(O)CN1CCCCC1	n	n	n	n	n	n	x	x	x	x	x	x	x
O=C(CSc1ccc2ccccc2n1)NCc1ccc2c(c1)OCO2	n	11	14	u	21	n	x	n	n	n	n	n	n
CC(=O)c1cccc(CN2CCN(CC(C)C)C(CCO)C2)c1 (stereo not drawn)	n	n	n	n	n	n	x	x	x	x	x	x	x
Cc1ccc(NS(=O)(=O)c2ccc(C(=O)OCC(=O)NCC3CCCO3)cc2)cc1 (stereo not drawn)	n	n	n	u	n	n	x	x	x	x	x	x	x
O=c1c2ccccc2sn1-c1ccccc1	n	-5.3	18	n	n	n	78	n	25	n	0.1	n	-0.4
O=C(Cn1cccc1C(=O)c1ccccc1)NCCC1=CCCCC1	n	n	n	n	n	n	x	x	x	x	x	x	x
CCNC(=S)NNC(=O)c1cc(-c2ccc(OC)cc2)nc2ccccc12	n	n	n	n	n	n	x	x	x	x	x	x	x
CCN1CC(CNCc2cn(-c3ccc(OC)cc3)nc2-c2ccccc2Cl)CC1=O (stereo not drawn)	n	n	57	39	48	n	x	n	n	n	n	n	n
CN(C)S(=O)(=O)c1cccc(NC(=O)COC(=O)COc2ccc(Br)cc2)c1	n	n	n	u	n	x	x	x	x	x	x	x	x
CCCCN(CCCC)CCCNC(=O)c1ccc2nc(-c3ccccc3NC(C)=O)c(=O)[nH]c2c1	n	n	n	n	n	n	x	x	x	x	x	x	x
C/C(=N/NC(=O)Cc1cccs1)c1ccco1	n	n	n	n	n	n	x	x	x	x	x	x	x
COCCOC(=O)/C(C#N)=C/c1cn(Cc2ccccc2)nc1-c1cccnc1	n	n	n	u	n	n	x	x	x	x	x	x	x
COc1ccc(C(=O)NC(=O)Nc2ncccc2C)cc1	n	2.9	n	n	n	n	77	n	n	n	n	n	n
CCOC(=O)c1cccc(NC(=O)CSc2nc3ccccc3c(=O)n2CCOC)c1	n	n	9.5	13	23	n	x	n	n	n	n	n	n
Cc1ccc(C(=O)NCCc2nc3ccccc3[nH]2)cc1[N+](=O)[O-]	n	n	n	n	n	n	x	x	x	x	x	x	x
CC(C)c1onc(C(=O)N2CCCCC2C)c1[N+](=O)[O-] (stereo not drawn)	n	n	30.3	23.3	27.7	n	x	n	n	n	n	n	n
CCN(CC)c1nc(N)nc(N(c2ccccc2)c2ccccc2)n1	73	n	n	155[activator]	n	n	105	n	n	63	n	73	n
CCOC(=O)C1(CCCc2ccccc2)CCN(C(=O)CN2C(=O)CSC2=O)CC1	n	n	n	n	n	n	x	x	x	x	x	x	x
O=C(Nc1ccc(Cl)cc1)NC1CCS(=O)(=O)C1 (stereo not drawn)	n	n	n	n	n	n	x	x	x	x	x	x	x
O=C(Nc1ccc(-c2nc3ccccc3[nH]2)cc1)c1ccc2c(c1)OCO2	n	n	n	n	n	n	x	x	x	x	x	x	x
N#C/C(=C\c1ccc(N2CCOCC2)o1)C(=O)Nc1ccc(O)cc1	n	n	n	n	n	n	x	x	x	x	x	x	x
SMILES	Avidin fluor	RGS16-Gao HTS	RGS8-Gao reg	RGS7-Gao	RGS4-Gao reg	GSH fluor	RGS-Gao	Avidin counter	RGS8-Gao confirm	RGS7-Gao single	RGS16-Gao single	RGS4-Gao confirm	RGS19-Gao single
CCCCNC(=O)c1cnc2n(c1=O)CCS2	n	n	n	n	n	n	x	x	x	x	x	x	x
COc1ccc(C2C(C(=O)NCc3ccco3)c3ccccc3C(=O)N2C)cc1 (stereo not drawn)	n	n	n	n	n	n	x	x	x	x	x	x	x
CC1CCN(CCCn2c(SCC(=O)Nc3ccccc3Cl)nc3ccccc3c2=O)CC1	n	n	145.0[activator]	n	n	n	119.5	n	n	n	n	n	n
COc1ccc(-n2c3c(cc(C(=O)NNc4ccccc4)c2=O)C(=O)CC(C)(C)C3)cc1	n	n	58.6	47.3	47.3	n	x	n	n	n	n	n	n
N#CC1CCN(c2ncccc2[N+](=O)[O-])CC1	n	n	n	u	282[activator]	x	x	n	n	n	n	n	n
CN(C(=O)c1ccc(OC2CCN(C(=O)c3cccnc3)CC2)cc1)C1CCCCC1	n	n	n	n	n	n	x	x	x	x	x	x	x
CCOc1ccccc1N1CCN(CC(=O)NCCc2ccc(S(N)(=O)=O)cc2)CC1	n	n	n	n	n	n	x	x	x	x	x	x	x
O=C(C1CCN(S(=O)(=O)c2ccc(F)cc2)CC1)N1CCOCC1	110	n	n	167.6[activator]	n	n	115.1	n	n	n	n	n	n
Cc1noc(C)c1CSc1nnc2sc3ccccc3n12	n	n	n	n	n	n	x	x	x	x	x	x	x
Cc1ccc(NC(=S)N(CCCN2CCCC2)Cc2cccn2Cc2ccc(Cl)cc2)cc1Cl	n	n	n	165[activator]	n	n	150	n	n	n	n	n	n
C=CCc1cccc([C@@H]2[C@@H](C)CC[C@H]3C(=O)N4[C@@H](c5cc(OC)c(OC)c(OC)c5)c5[nH]c6ccccc6c5C[C@H]4C(=O)N23)c1	n	n	n	n	n	n	x	x	x	x	x	x	x
O=S(=O)(c1ccc(F)cc1)N1CCC(N2CCCC2)CC1	88	n	n	162.9[activator]	n	n	107.3	x	x	x	x	x	x
O=C(CO/N=C/c1ccccc1O)N1CCc2ccccc21	n	191[activator]	n	n	n	n	114	n	n	n	n	n	n
